Test results published in ChEMBL document CHEMBL4513146, “CO-ADD screening of Karazin Kharkiv National University (Ukraine) compounds”.
Results with a measured potency or affinity are listed apart.

Assays:
Staphylococcus aureus = settings: Concentration 32 ug.mL-1;; ASSAY_TEST Inhibition of Bacterial Growth; detection method Absorption (OD600); MEDIA CAMHB; plate type 384well; NBS; CORNING #3640; time 18 hr
Escherichia coli = settings: Concentration 32 ug.mL-1;; ASSAY_TEST Inhibition of Bacterial Growth; detection method Absorption (OD600); MEDIA CAMHB; plate type 384well; NBS; CORNING #3640; time 18 hr

SMILES | Inhibition (Staphylococcus aureus) | Inhibition (Escherichia coli)
Cc1cccc(Sc2nccn3c(=O)n(CC(=O)Nc4ccc(Br)cc4C)nc23)c1 | 8.48% | -5.33%
COc1ccc(NC(=O)c2ccc3nn(CC(=O)Nc4ccc(C(C)=O)cc4)c(=O)n3c2)cc1 | 15.44% | -1.93%
CC(C)Cn1c(=O)c2sccc2n2c(=O)n(Cc3ccc(N4CCCC4=O)cc3)nc12 | -1.91% | -2.57%
CC(C)c1nnc2c(SCC(=O)N3CCN(c4ccccc4F)CC3)nc3ccccc3n12 | -2.06% | -6.39%
Cc1ccc(Sc2nccn3c(=O)n(CC(=O)N4CCN(c5ccccc5F)CC4)nc23)c(C)c1 | 2.97% | -4.29%
COc1cc(OC)c(NC(=O)Cn2nc3c(Oc4ccc(C)cc4)nccn3c2=O)cc1Cl | 4.71% | -4.58%
COc1ccc(NC(=O)CSc2nc3ccccc3n3cnnc23)cc1OC | 12.3% | 2.46%
COc1ccc(NC(=O)c2ccc3nn(CC(=O)Nc4ccc(S(C)(=O)=O)cc4)c(=O)n3c2)cc1 | 11.72% | -6.83%
Cc1ccc(Oc2nccn3c(=O)n(CC(=O)Nc4ccc(C)cc4Br)nc23)cc1 | 4.05% | -2.42%
CCCn1c(=O)c2sccc2n2c(CCC(=O)NCCC34CC5CC(CC(C5)C3)C4)nnc12 | 0.48% | -2.55%
CC(C)c1ccc(CNC(=O)CCc2nnc3c(N4CCCCC4)nc4ccccc4n23)cc1 | 3.73% | -5.19%
CCC(C)NC(=O)Cn1nc2ccc(SCc3ccc(Cl)cc3)nn2c1=O (centres undefined) | 7.31% | -1.43%
O=C(Cn1nc2c(N3CCOCC3)nccn2c1=O)NCc1cccc(C(F)(F)F)c1 | 16.25% | -1.74%
COc1ccc(NC(=O)CSc2nnc3c(=O)n(-c4cccc(OC)c4)ccn23)cc1 | 14.04% | -12.03%
COc1cccc(-n2ccn3c(SCc4cc(C)ccc4C)nnc3c2=O)c1 | 11.56% | -0.49%
Cc1ccc(Cl)cc1N1CCN(C(=O)CCc2nnc3c4cc(-c5ccccc5)nn4ccn23)CC1 | 1.17% | -6.03%

SMILES | Inhibition (Staphylococcus aureus) | Inhibition (Escherichia coli)
Cc1nnc2c(=O)n(CC(=O)Nc3cccc(F)c3)c3ccccc3n12 | 14.13% | 2.22%
O=c1c2sccc2n2c(=O)n(Cc3ccc(Br)cc3)nc2n1CCc1ccccc1 | -9.4% | -11.48%
Cc1ccc(-c2ccc3nn(Cc4nc(-c5ccc(OC(F)(F)F)cc5)no4)c(=O)n3n2)cc1 | 8.38% | -3.94%
COc1ccc(NC(=O)c2ccc3nn(CC(=O)Nc4cccc(OC)c4)c(=O)n3c2)cc1 | 15.63% | 0.97%
CCCNC(=O)Cn1nc2nc(Nc3ccc(F)cc3)ccn2c1=O | 8.25% | -13.63%
CC(C)c1nnc2c(=O)n(CC(=O)Nc3ccc(F)cc3F)c3ccccc3n12 | 12.23% | 2.42%
Cc1ccc(NC(=O)Cn2nc3c4c5c(sc4ncn3c2=O)CCCC5)c(Cl)c1 | -4.74% | -9.07%
Cc1cc(C)cc(NC(=O)Cn2nc3c4cc(-c5ccc(Cl)cc5)nn4ccn3c2=O)c1 | 2.02% | 6.23%
CC(C)Sc1ccc2nn(CC(=O)Nc3ccc(F)cc3Cl)c(=O)n2n1 | -4.06% | -3%
Cc1ccc(-c2cc3c4nn(CC(=O)Nc5ccc6c(c5)OCO6)c(=O)n4ccn3n2)cc1C | -8.73% | -12.23%
COc1ccc(C(=O)CSc2nnc3c(=O)n(-c4ccc(F)cc4)ccn23)cc1 | 13.68% | -0.44%
COc1ccc(CCn2c(=O)c3sccc3n3c(=O)n(Cc4ccc(F)cc4)nc23)cc1OC | 2.92% | -0.5%
COc1ccc(-c2cc3c4nn(CC(=O)Nc5ccc(C)cc5C)c(=O)n4ccn3n2)cc1 | 1.83% | 2.27%
COc1cc(NC(=O)Cn2nc3ccc(SC(C)(C)C)nn3c2=O)cc(OC)c1OC | 10.38% | 1.07%
Cc1cccc(NC(=O)c2ccc3nn(CC(=O)N4CCc5ccccc5C4)c(=O)n3c2)c1 | -5.11% | -8.84%
N#Cc1cccc(NC(=O)Cn2nc3c(Oc4ccccc4)nccn3c2=O)c1 | 10.16% | -2.65%
